From PubChem BioAssay
MCF10A rerep: inducers of DNA re-replication in MCF 10A breast cells | MCF 10A DNA re-replication, Hoechst nuclear intensity, 48 h | Potency, µM (series often up to 46.1 µM), inactives show at the highest dose activity, positive = re-replication, usual class: activators | hit rate 2.9% among 350,000 | AID 624296; also: potency is read from the fitted curve at half-maximal effect; % of control where 0% means no effect; nearly all actives have a fitted effect of over 50% in size
RORg inh: inhibitors of mouse ROR gamma transcriptional activity; Potency, µM (highest dose often 53.6 µM), for the others: top-dose activity change, negative = inhibition, most hits filed as inhibitors; Drosophila S2 Gal4-RORgamma UAS-luciferase reporter, 20 h; P51450; AID 2551; hit rate 5.4% among 310,000; also: potency is read from the fitted curve at half-maximal effect; % is scaled to controls: 0 for no effect and ±100 for the full control effect; nearly all actives have a fitted effect of over 60% in size
Target sequence (P51450 whole entry, looked up, the tested form may be a part): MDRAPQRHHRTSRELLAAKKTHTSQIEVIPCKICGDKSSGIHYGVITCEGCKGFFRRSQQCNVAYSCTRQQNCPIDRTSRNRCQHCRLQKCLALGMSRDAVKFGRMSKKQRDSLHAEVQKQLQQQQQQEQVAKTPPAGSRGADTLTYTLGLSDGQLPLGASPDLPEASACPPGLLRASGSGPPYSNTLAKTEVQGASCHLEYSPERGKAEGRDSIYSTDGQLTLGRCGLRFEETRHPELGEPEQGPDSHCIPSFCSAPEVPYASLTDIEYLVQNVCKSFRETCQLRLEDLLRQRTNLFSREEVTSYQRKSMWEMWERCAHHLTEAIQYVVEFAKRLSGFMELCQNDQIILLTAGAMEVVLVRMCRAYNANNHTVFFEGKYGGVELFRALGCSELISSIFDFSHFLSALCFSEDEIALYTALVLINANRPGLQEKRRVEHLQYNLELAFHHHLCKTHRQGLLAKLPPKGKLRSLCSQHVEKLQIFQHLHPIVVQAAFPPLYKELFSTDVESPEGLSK
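Drosophila Schneider cells stably carrying a metallothionein-driven Gal4 DBD–ROR gamma fusion and a UAS-Photinus luciferase reporter were exposed to compound for 1 hr, then induced with copper sulfate (700 uM final) for 20 hr at ambient temperature before luminescence reading.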
Gal4-VP16 FLuc: inhibits Gal4-VP16 luciferase reporter, ROR gamma counter-screen; Drosophila S2 Gal4-VP16 UAS-luciferase, luminescence, 20 h; Potency, µM (highest dose often 53.6 µM), for inactives: top-dose activity, negative = inhibition, most hits filed as inhibitors; hit rate 3.5% among 310,000;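 also: Gal4-VP16 expression switched on by copper sulfate through the metallothionein promoter; potency is read from the fitted curve at half-maximal effect; % is scaled to controls: 0 for no effect and ±100 for the full control effect; nearly all actives have a fitted effect of over 50% in size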
SW480 rereplic: inducers of DNA re-replication in SW480 colon cancer cells; SW480 DNA re-replication, Hoechst DNA content imaging, 48 h; Potency, µM (series often up to 46.1 µM), for inactives: at the top dose re-replication activation, most hits filed as activators; hit rate 1.8% among 340,000; AID 624297; also: potency is read from the fitted curve at half-maximal effect; % of control where 0% means no effect; nearly all actives have a fitted effect of over 55% in size
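Hoechst fluorescence of nuclei (405 nm excitation, 500-530 nm emission) measured by plate-scanning imager after 48 hr compound exposure at 37 C; re-replication scored as increased number of nuclei with elevated intensity.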
IL1B secr inh: inflammasome signaling inhibition, IL-1 beta readout | AID 743279 | hit rate 4.7% among 360,000 | THP-1 LPS/ATP IL-1B secretion, AlphaLISA, 16 h; active compounds read low | activity change, % at 57.5 µM; in the data active = activity change below about -50%; inconclusive = mostly about -30% to -49%; also: % is scaled to controls: 0 for no effect and ±100 for the full control effect
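Secreted IL-1B measured by AlphaLISA bead assay after 16 h compound exposure of THP-1 cells; compounds (final up to 57.5 uM) added 1 h before LPS (250 ng/mL) and ATP (1.25 mM) stimulation; lower signal means less secretion.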
Active calls of the source: *; ? = inconclusive; nt = no result given; [ ] = remark or other dose. Sampled rows, rich in hits. Any-hit rate of the full collection: about 11%. Unless noted, calls follow the shape of the dose curve; as a rule, active = well fitted curve in the direction sought with a large enough effect; inconclusive = small, poorly fitted or top-dose-only effect, or another doubt; inactive = no such curve, though single readings can be large; an effect the other way counts as inactive or inconclusive.

SMILES | MCF10A rerep | RORg inh | Gal4-VP16 FLuc | SW480 rereplic | IL1B secr inh
CCCCN(CCCC)Cc1cc(=O)oc2ccc3ccccc3c12 | nt | nt | nt | nt | 14.7
CCCCCCCCCCCC(CC1OC(=O)C1CCCCCC)OC(=O)C(CC(C)C)NC=O (configuration not stated) | 5.31µM* | -1.6% | 4.4% | 12.5% | nt
CCN1CCN(c2ccc(S(=O)(=O)N3CCCCC3)cc2NC(=O)c2cccc(C(F)(F)F)c2)CC1 | ? | nt | nt | ? | -71.5*
CC(=O)Nc1cccc(C(=O)/C=C/c2ccc(C)cc2)c1 | 20.6µM* | 12.6µM* | ? | ? | -102.2*
C[C@]12c3[nH]c4ccc(Cl)cc4c3CCN1C(=O)[C@@H](CC(=O)NCC13CC4CC(CC(C4)C1)C3)C[C@@H]2C(=O)N1CCCCC1 | -0.6% | nt | nt | -3.7% | -60.2*
COc1cccc(C2(O)CC(C(F)(F)F)=NN2C(=O)c2ccccn2)c1 (configuration not stated) | -2.1% | 1.58µM* | 6.31µM* | -28.7% | -13.4
CN(Cc1ccccc1)C(=O)CN1CCN(S(=O)(=O)c2ccccc2F)CC1 | nt | nt | nt | nt | 18.9
Cc1cccc(C)c1NC(=O)C1c2ccccc2OCC(=O)N1Cc1ccccc1 (configuration not stated) | nt | nt | nt | nt | 27.2
COc1ccc(C2C(C(C)=O)=C(O)C(=O)N2c2nccs2)c(OC)c1 (configuration not stated) | 3.1% | -8.8% | -4.4%[10 µM] | 20.6µM* | 7.3
O=C(Nc1ccncc1)c1ccc(Cl)c(S(=O)(=O)N2CCCC2)c1 | 15.2% | nt | nt | -18.1% | 51.5
O=C(CC1SC(=Nc2ccccc2)N(Cc2ccccn2)C1=O)Nc1ccc(Br)cc1 (configuration not stated) | 23.1µM* | ? | -6.8% | 16.4µM* | ?
CN(C)c1ccc(CNC(=O)/C=C/[C@H]2O[C@@H](n3ccc(=O)[nH]c3=O)[C@H](O)[C@@H]2O)cc1 | nt | nt | nt | nt | 0.0
CCCCN(C)Cc1c(C(=O)N2CCc3ccccc3C2)nc2ccc(Cl)cn12 | ? | -0.8% | 0.6% | -1.7% | 28.9
CC1Cc2ccccc2N1S(=O)(=O)c1cnc(Cl)c(Cl)c1 (configuration not stated) | 14.6µM* | -5.2% | -15.2% | -5.5% | ?
CC(C)Cc1nnc(NC(=O)C2CSC3(C)CCC(=O)N23)s1 (configuration not stated) | -0.3% | nt | nt | -566.1% | 12.5
Cc1nnc(SCC(=O)Nc2ccccc2)c2ccccc12 | 0.7% | -7.4% | ? | -0.8% | -101.8*
Cc1ccccc1NC(=O)CSc1nnc(C)c(=O)[nH]1 | 1.1% | -23.4% | -16.1% | -0.1% | -7.3
CC(=O)c1cc(NC(=O)c2ccccc2)c(=O)oc1C | ? | 11.2µM* | 2.51µM* | 0.0% | -102.0*
COc1ccc(/C=C/c2c([N+](=O)[O-])c(=O)n(C)c(=O)n2C)cc1 | -3.7% | -6.2% | 20.2% | 0.9% | -12.5
Cc1ccc([C@H]2C[C@@H](O)[C@H](n3cc(COC(=O)c4ccccc4)nn3)CN2C(=O)c2cccs2)cc1 | nt | nt | nt | nt | 15.9
CN(c1ccccc1)S(=O)(=O)c1ccc(C(=O)Nc2ccncc2)cc1 | 10.8% | nt | nt | -4.9% | -13.9
CCOC(=O)N1CCN(c2cc(NCCC(=O)O)c3c4c(onc24)-c2ccccc2C3=O)CC1 | 8.9% | -3.1%[0.365 µM] | nt | -2.2% | -63.9*
Cc1cc(C)nc(N/N=C/c2c[nH]c3ccccc23)n1 | 7.7% | ? | 15.0% | -6.6% | 50.3
CNc1ccc2ncc(-c3ccccc3NC(C)=O)n2n1 | nt | nt | nt | nt | 20.3
O=S(=O)(c1ccccc1)N1CCC2(CCN(Cc3nccs3)CC2)CC1 | nt | -8.2% | -2.9% | nt | nt
SMILES | MCF10A rerep | RORg inh | Gal4-VP16 FLuc | SW480 rereplic | IL1B secr inh
Cc1ccc(Cc2c(C)nc3nc(SCC(=O)NCCCN4CCCCC4)nn3c2C)cc1 | 1.5% | 0.2% | 0.7% | -4.3% | -61.7*
CC(=O)NC1(C)CCC2CC1C(C)=NC2(C)C (configuration not stated) | nt | nt | nt | nt | 30.0
CC12CCC(C(=O)NCc3ccccc3)(OC1=O)C2(C)C (configuration not stated) | 4.9% | 23.8% | -2.0% | -12.2% | -8.2
CCOc1cc2c(cc1O)CCC1C2CCC2(C)C(O)CCC12 (configuration not stated) | 1.16µM* | nt | nt | ? | 10.4
COc1ccc(NC(=O)Cn2c(=O)cnc3ccccc32)cc1S(=O)(=O)N1CCCCC1 | 1.2% | nt | nt | -31.5% | 6.6
CCCCCCn1c(COc2ccccc2F)nnc1SCC(=O)N1c2ccccc2NC(=O)C1(C)C | 20.6µM* | ? | ? | ? | -56.7*
O=C(NC(=S)N1CCN(c2c(Cl)cccc2[N+](=O)[O-])CC1)c1cccs1 | ? | 0.282µM* | 0.159µM* | 21.3% | 4.2
COc1cc(CNC2CCCC2)cc(Cl)c1OCc1ccc(F)cc1 | ? | ? | 2.2% | 11.6% | ?
O=C(CS(=O)(=O)c1ccc(Cl)cc1)Nc1nnc(-c2cccs2)o1 | 11.1% | 14.1µM* | ? | -2.8% | 39.7
COc1ccc(CNC(=O)CNC(C)c2ccc(F)cc2)cc1 (configuration not stated) | -16.3% | -8.7% | -11.1% | 0.4% | ?
CCc1ccc(C(=O)C(C)OC(=O)Cc2n[nH]c(=O)c3ccccc23)cc1 (configuration not stated) | 14.6µM* | 3.7% | 0.0% | ? | 5.5
COc1cnc(-c2ccccn2)nc1N(C)c1ccccc1 | ? | 7.94µM* | ? | ? | 114.1
Cc1ccc(OCCN2C(=O)C(=O)c3cc(C)ccc32)cc1 | 7.31µM* | 40.1% | -6.7% | 13µM* | 119.7
O=C(N/N=C/c1c[nH]c2ccccc12)c1cc(Cl)ccc1O | -0.4% | 5.01µM* | 6.31µM* | -8.2% | 4.2
O=C1C=C(c2c(O)ccc3ccccc23)c2ccccc2C1=O | 17.2% | nt | nt | 18.4µM* | -116.8*
Cc1cccc(N2C(=O)c3cccc4c(N)ccc(c34)C2=O)c1 | ? | 0.1% | -18.7% | 8.2µM* | -58.4*
O=C1C(Nc2ccc(O)cc2)=C/C(=N/S(=O)(=O)c2cccs2)c2ccccc21 | ? | 11.2µM* | 12.6µM* | 5.17µM* | -99.5*
COc1ccccc1NS(=O)(=O)c1cc(C(=O)NC2CC(C)(C)NC(C)(C)C2)ccc1Cl | 7.7% | nt | nt | 229.1% | ?
COCC(=O)N1CCC2(CCCN(Cc3ccccc3)C2)CC1 | nt | -7.1% | 0.3% | nt | nt
Cc1cccc(NC(=O)C(=O)NCc2ccc3c(c2)OCO3)c1C | 4.1% | -23.2% | -18.5% | -4.2% | -2.0
COc1ccc(NS(=O)(=O)c2ccc(N3CCOCC3)c(NC(=O)C(C)C)c2)cc1 | 9.1% | 30.3% | -13.4% | -0.1% | 5.2
COc1ccc(CC(=O)N/N=C/c2c(C)n(C)c3ccccc23)cc1OC | 7.31µM* | -17.3% | -5.7% | 14.6µM* | 32.7
CCn1c(CCCOc2ccc(Cl)cc2Cl)n[nH]c1=S | 6.6% | 2.82µM* | 3.16µM* | -3.6%[1.84 µM] | -0.8
O=C(O)c1cccc(N2C(=O)c3cccc4cccc(c34)C2=O)c1 | ? | -23.8% | 11.3% | -1.4% | 8.6
